Assay outcomes deposited in PubChem BioAssay by National Center for Advancing Translational Sciences (NCATS).
Shiga toxin inh = A qHTS for Small Molecule Inhibitors of Shiga Toxin. Vero cells, Shiga toxin protein synthesis inhibition reporter. inhibition, % at 38.7 µM. 290,000 compounds, 9.2% hits. AID 2315, 2010; in the data active means inhibition mostly above about 28%, no sharp cut-off; inactive means mostly below about 43%; further: 0% is about no effect
CHX counter = Cycloheximide Counterscreen for Small Molecule Inhibitors of Shiga Toxin; max response, %; 300,000 compounds, 12% hits; cell reporter, cycloheximide protein synthesis inhibition counterscreen; in the data active means max response mostly above about 13%, no sharp cut-off; inactive means mostly below about 14%; further: read at 38.3 µM for the half of the compounds with a filed dose; 0% is about no effect
NS1 function inh = qHTS Assay for Inhibitors of Influenza NS1 Protein Function | Potency, µM (series often up to 46.1 µM), for inactives: at the top dose activity, positive = more growth | 270,000 compounds, 0.4% hits | AID 2326, 2010; calls by dose curve; further: potency means the concentration at half of the fitted maximal effect; actives are rising curves; nearly all actives have a fitted effect of over 50% in size
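Read-out: OD600 growth recovery of NS1-expressing budding yeast. Cells grown overnight at 30C in -URA glucose medium, washed, resuspended and diluted 1:100 in 2% galactose assay medium, pH 6.0. Same strain lacking NS1 served as positive control.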
Pf growth 96h = Primary qHTS for delayed death inhibitors of the malarial parasite plastid, 96 hour incubation | Potency, µM (titrated, usually from 28.7 µM), inactives show at the highest dose activity change, negative = inhibition, usual class: inhibitors | AID 504834, 2011 | P. falciparum luciferase reporter growth, 96 h | 320,000 compounds, 6.9% hits; further: potency means the concentration at half of the fitted maximal effect; on the % scale 0 is the no-effect control and ±100 the full control effect
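Two parasite generations (96 h, 37 C, 5% CO2) of compound exposure in infected erythrocytes (0.05% parasitemia, 2% hematocrit). Luciferase-reporter P. falciparum; decreased luminescence indicates inhibited growth, aimed at apicoplast-acting delayed death.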
SARS PLpro yeast = qHTS of Yeast-based Assay for SARS-CoV PLP; Potency, µM (top dose mostly 32.9 µM), without a hit: at the highest dose activity, positive = growth rescue, usual class: activators; 330,000 compounds, 0.19% hits; AID 485353, 2010; S. cerevisiae expressing SARS-CoV PLpro, growth rescue; calls by dose curve; further: potency means the concentration at half of the fitted maximal effect; 0% is about no effect; nearly all actives have a fitted effect of over 55% in size
Pf growth 48h = Primary qHTS for delayed death inhibitors of the malarial parasite plastid, 48 hour incubation | P. falciparum luciferase growth in erythrocytes, 48 h | Potency, µM (titrated, usually from 28.7 µM), for the others: at the highest dose activity change, negative = inhibition, actives largely listed as inhibitors | 310,000 compounds, 5.9% hits | AID 504832, 2011; further: potency means the concentration at half of the fitted maximal effect; on the % scale 0 is the no-effect control and ±100 the full control effect
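Growth was read as firefly luciferase luminescence after a 48 h, 37 C, 5% CO2 exposure of compounds to reporter-bearing P. falciparum cultures (0.1% parasitemia, 2% hematocrit final) in Albumax-supplemented RPMI 1640.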
Starred values were filed as active, the others as inactive; i = inactive; ? = inconclusive; nt = no result given; [ ] = another dose, or the depositor's remark. In the library only some 21% were active in any assay of this set; here they are far more common. Unless noted, the call rests on the fitted dose curve; in most records, active means well fitted inhibition curve with a large enough effect; inconclusive means small, poorly fitted or top-dose-only effect, or another doubt; inactive means no such curve, though single readings can be large or run the other way.

SMILES	Shiga toxin inh	CHX counter	NS1 function inh	Pf growth 96h	SARS PLpro yeast	Pf growth 48h
CS(=O)(=O)N(CC(=O)NCc1ccccn1)Cc1ccc(Cl)cc1	-9	1	3%	nt	12%	27%
O=C(NC1CCCC1)C(c1ccc(F)cc1)N(Cc1ccc(Cl)cc1)C(=O)CCl (configuration not stated)	-13	-4	2%	?	-10%	6%
Cc1cc(N/N=C/c2ccc(F)cc2)nc(NCc2ccccc2)n1	46*	22*	-45%	?	-2%	0.41µM*
O=C(CSc1nnc(-c2cccc(Cl)c2)o1)Nc1ccc2c(c1)OCCO2	36*	15	16%	i	-12%	i
CC1=CC(=C(C#N)c2nc3ccccc3s2)C=C(C)N1CC1CCCO1 (configuration not stated)	5	2	nt	2.9µM*	0%	?
COc1ccc2c(CCNC(N)=S)c[nH]c2c1	3	10	?	5%	-2%	129%
Cc1cc(-c2nn(-c3ccccc3F)cc2CN2CCC(O)CC2)c(C)s1	-5	-3	-1%	?	-2%	?
CCN1C(=O)[C@H]2[C@@H](c3ccc(-c4cccc(Cl)c4)c(OC)c3)N[C@@](Cc3ccccc3)(C(=O)OC)[C@H]2C1=O	nt	nt	nt	0.41µM*	-1%	2.1µM*
Cc1cccc(C)c1Nc1ncnc2ccccc12	-5	-2	4%	-78%	1%	0%
O=C(C1CCCCC1)N(CCN1CCCC1)c1nc2ccccc2s1	40	32*	-6%	-5%	4%	47%
O=C(CSc1nnc(CNC(=O)c2ccco2)o1)c1ccccc1	31	-3	-8%	4.1µM*	-4%	nt
N#C/C(=C(/O)c1ccc(F)cc1)c1nc2ccccc2s1	20	20*	-1%	29%	-9%	194%
Cc1c(C(=O)NCc2cccnc2)sc2nc(-c3ccccc3)cn12	31*	24*	-8%	?	-5%	?
Cc1ccc2nc(-c3ccc(NC(=O)CN4C(=O)NC(C)(c5ccc(OC(F)F)cc5)C4=O)cc3)sc2c1 (configuration not stated)	99*	30*	4%	107%	22%	198%
CCN(CC)S(=O)(=O)c1ccc(OC)c(NC(=O)Cn2cnc3c2c(=O)n(C)c(=O)n3C)c1	-30	-2	0%	1%	1%	0%
CCOc1ccc(CCNC(=O)CCNC(=O)c2ccc(Br)cc2)cc1OCC	-12	-3	0%	-20%	1%	6%
CCOc1ccc(S(=O)(=O)N2CCCCC2)cc1NC(=O)C1CCC1	nt	nt	nt	0%	-1%	1%
CC(C)c1ccc(NC(=O)COc2ccccc2)cc1	62*	49*	-27%	-6%	0%	52%
O=C(N/N=C\c1cc([N+](=O)[O-])ccc1N1CCOCC1)c1ccccn1	-9	3	2%	?	5%	21%
O=C(CNC(=O)c1cc(Cl)cc([N+](=O)[O-])c1)OCC(=O)N1CCCCC1	nt	nt	nt	-1%	1%	25%
O=S(=O)(Nc1ccc(N2CCCCC2)cc1)c1cccc2cccnc12	-3	7	29%	-26%	?	-9%
CCn1c(=N)n(CC(O)COc2ccc(C)cc2)c2ccccc21 (configuration not stated)	-11	9	1%	13µM*	-2%	3.7µM*
COc1ccc(-c2cc3c(=O)n(CC(=O)NCCCN4CCC(N5CCCCC5)CC4)nc(C)n3n2)cc1	4	0	-4%	8.3µM*	0%	?
O=C(CCn1c(=S)oc2ccccc21)N1CCCCC1	24	26*	nt	?	3%	?
COC(=O)c1cc2c(ccn2-c2ccc(F)cc2)n1Cc1ccc(OC(C)=O)cc1	122*	59*	?	?	22%	?
SMILES	Shiga toxin inh	CHX counter	NS1 function inh	Pf growth 96h	SARS PLpro yeast	Pf growth 48h
Cc1noc(C)c1COc1ccc(C(=O)NNC(=O)c2ccccc2O)cc1	nt	nt	nt	?	-2%	0%
COc1ccc(C(=O)Nc2ccccc2C(=O)Nc2cc(C)ccn2)cc1	nt	41*	2%	-23%	-10%	113%
CCSc1nc(-c2ccc(OC)cc2)cc(-c2ccccc2)c1C#N	-12	-4	3%	13µM*	6%	nt
COc1ccc(S(=O)(=O)N2CCOC23CCN(C(=O)c2c(F)cccc2Cl)CC3)cc1	11	-1	-2%	?	-5%	?
O=C(NC1(C(=O)NC2CCCCC2)CCCCC1)c1ccc2c(c1)OCO2	-2	-1	4%	29%	7%	-4%
CN1CCN(c2ccc(NC(=O)c3ccc(Cl)cc3Cl)cc2)CC1	nt	15*	17%	-21%	1%	-28%
Cc1ccccc1C(=O)Nc1ccnn1C1CCN(Cc2cnn(C)c2)CC1	20	-2	-4%	29%	-4%	-4%
CC12CCC(C(=O)Nc3nc4ccccc4s3)(OC1=O)C2(C)C (configuration not stated)	85*	29*	0%	0%	0%	57%
CCN(CC)CCOC(=O)c1ccc(NC(=O)CCNC(=O)Cn2ccc3ccccc3c2=O)cc1	-2	-2	0%	12µM*	-3%	-2%
Nc1ccc(C(=O)Nc2cccc(N)c2)cc1	77*	20*	10%	85%	-3%	72%
COc1cc(C)ccc1OCc1cc(C(=O)N2CCN(C)C[C@@H]2c2ccccc2)no1	67*	42*	-6%	0%	2%	?
O=C1/C(=C/c2ccco2)Cc2ccccc21	78*	54*	-18%	?	-35%	44%
COc1ccc(-c2cn(-c3ccccc3)c(=S)[nH]2)cc1OC	75*	25*	1%	-13%	8%	20%[0.00184 µM]
Cc1cc(C(=O)Nc2ccccn2)cs1	48*	37*	-3%	nt	-16%	433%
Cc1ccccc1NC(=O)N1C2CCCC1CC(NC(=O)C1CC1)C2 (configuration not stated)	-7	-3	-12%	9.3µM*	2%	0%
O=C(CCSCCc1ccccn1)Nc1ccc(Br)cc1F	19	9	-16%	15%	22%	19%
COc1ccc2nc(NCCNC(=S)NCCCN3CCOCC3)c(C#N)cc2c1	3	-1	nt	-33%[5.75 µM]	6%	?
O=C(/C=C/c1ccccc1)Nc1sc2c(c1C(=O)O)CCC2	41*	25*	-37%	72%	-2%	50%
CC1=C(C(=O)OCC2CCCO2)C(c2cccc(O)c2)NC(=O)N1 (configuration not stated)	-1	1	?	34%	-3%	14%
CC(=O)c1ccc(-c2c(C3C4C=CCCC4(C)C(=O)N3Cc3ccccc3)ccc3ccccc23)cc1 (configuration not stated)	0	-8	nt	nt	nt	nt
CCOC(=O)c1cncc(O)c1	10	-3	1%	44%	-1%	-1%
O=C(Cn1cc2c(n1)CCCCC2)Nc1ccccc1Cl	21	12*	-5%	?	-3%	?
